Assay results taken from PubChem BioAssay AID720517 (National Center for Advancing Translational Sciences (NCATS), 2013).
Results filed as inconclusive are left out. Entries that show only a call come without a potency. Calls of active or inactive are those of the source. Calls come from the whole dose curve; as a rule, active = well fitted activation curve with a large enough effect; inconclusive = small, poorly fitted or top-dose-only effect; inactive = flat fitted curve, though single readings scatter.
Potency is the fitted concentration of half-maximal effect.

Assay: qHTS for Inhibitors of Cell Surface uPA Generation: FP59 Counterscreen for Cherry-picked Compounds
Conditions: FP59 anthrax toxin cytotoxicity counterscreen, cells; series mostly up to 115 µM
For Cc1ccc(-n2ncc(C(=O)NC3CC3)c2C2CCN(C(=O)OC(C)(C)C)CC2)cc1, the Potency was “inactive”. For CCn1c(CNc2ccc(F)cc2)nnc1SCC(=O)Nc1ccccc1OC, the Potency was “inactive”. In the case of Cc1c(NC(=S)Nc2ccc(Cl)cc2)c(=O)n(-c2ccccc2)n1C, the Potency is reported as “inactive”. For COc1ccc(CC(=O)OCC(=O)NNC(=O)c2ccccc2)cc1, the Potency was “inactive”. In the case of O=C(CC1(O)C(=O)Nc2ccccc21)c1cccc(Br)c1 (stereo not given), the Potency is reported as “inactive”. For C=CC(=O)N1C/C(=C/c2ccccc2)C(=O)/C(=C\c2ccccc2)C1, the Potency was 13.1 µM (active). With CC(C)(C)C(=O)NCCc1nc2ccccc2n1CC(=O)c1ccc(Cl)cc1 the Potency was “inactive”. In the case of CCn1c(=O)cc(C(=O)OC)sc1=Nc1ccc(F)c(F)c1, the Potency is reported as “inactive”. For Cn1cccc1Cc1nnc(SCC(=O)Nc2ccc3c(c2)OCCO3)n1-c1ccc(F)cc1, the Potency was “inactive”. In the case of Cc1ccccc1C(=O)NCC(=O)Nc1ccc(C)c(S(=O)(=O)N2CCCCCC2)c1, the Potency is reported as “inactive”. For Cc1ccc2sc(NNC(=O)c3ccc4c(c3)OCCO4)nc2c1C, the Potency was “inactive”. For Cc1ccc(Cl)cc1NC(=O)c1ccccc1OCC(=O)N1CCOCC1, the Potency was “inactive”. With Cn1nc(N2CCN(S(=O)(=O)c3ccccc3)CC2)c(=O)n(C)c1=O the Potency was “inactive”. In the case of CC1(c2cccc([N+](=O)[O-])c2)CC(C)(C)N(C(=O)c2ccccc2)c2ccccc21 (stereo not given), the Potency is reported as “inactive”. With O=C(O)c1cc(N=Nc2c(O)[nH]c3ccc([N+](=O)[O-])cc23)ccc1Cl the Potency was “inactive”. With COc1ccc(-c2cccc(-c3cc(=O)oc4cc(OC)c(OC)c(OC)c34)c2)cc1 the Potency was “inactive”. For Cc1ccc(NC(=O)C(C)S)cc1 (stereo not given), the Potency was “inactive”. With Cc1ccc(NC(=O)CS(=O)Cc2nc(-c3ccc(C)cc3)oc2C)cc1 (stereo not given) the Potency was “inactive”. In the case of CCOc1ccc(C(=O)NCCO)cc1, the Potency is reported as “inactive”. In the case of CCCCCOC(=O)Nc1nnc(CCCCC)s1, the Potency is reported as “inactive”. In the case of COC(=O)c1ccc(CN2CCCC(CNC(=O)Cc3ccc(OC)cc3)C2)cc1 (stereo not given), the Potency is reported as “inactive”. For Cc1ccnc(NS(=O)(=O)c2ccc(NC(=O)C3C4C=CC(C4)C3C(=O)O)cc2)n1 (stereo not given), the Potency was “inactive”. In the case of CCCOc1ccc(CC2CCC(=O)NC2=O)cc1 (stereo not given), the Potency is reported as “inactive”. With CC(=O)c1ccc(N2CCN(C(=S)NCc3ccco3)CC2)cc1 the Potency was “inactive”. With NC(=O)C1CCN(C(=O)c2cccc3ccccc23)CC1 the Potency was “inactive”. For CCOC(=O)C1=C(C)N(Cc2ccccc2)C(=O)NC1c1ccc(OC)cc1 (stereo not given), the Potency was “inactive”. In the case of C=C(C)C(=O)O[C@H]1C/C(C)=C\C(=O)/C=C(\C)[C@H](O)[C@@H]2OC(=O)C(=C)[C@@H]21, the Potency is reported as “inactive”. For Cc1ccc(S(=O)(=O)NCC(=O)OC(C)C(=O)NCc2ccc3c(c2)OCO3)cc1 (stereo not given), the Potency was “inactive”. In the case of Cn1c(C2CCCCC2)nc2cc(N)ccc21, the Potency is reported as “inactive”. With Cc1cc(/C=N/NC(=O)c2ccccc2F)c(C)n1-c1ccccc1 the Potency was “inactive”. With O=C(COc1ccccc1F)NCC(c1ccc(F)cc1)N1CCOCC1 (stereo not given) the Potency was “inactive”. In the case of O=C(c1ccccn1)C1CCCN(Cc2cn[nH]c2-c2cc3ccccc3o2)C1 (stereo not given), the Potency is reported as “inactive”. In the case of O=C(NCCCn1cccn1)C1CCC(=O)N(Cc2ccccc2F)C1 (stereo not given), the Potency is reported as “inactive”. In the case of COc1ccc(Nc2nc(-c3ccccc3)c(C(=O)Nc3cccnc3)s2)cc1, the Potency is reported as “inactive”. With CNC(=S)N1C2CCCC1CC(NC(=O)c1ccc(F)cc1)C2 (stereo not given) the Potency was “inactive”. With O=C(CN(c1ccccc1F)S(=O)(=O)c1ccccc1)Nc1ccc2c(c1)OCCO2 the Potency was “inactive”. In the case of O=C(O)CCCC(=O)NCCCCc1ccccc1, the Potency is reported as “inactive”. With COc1ccc(NC(=O)c2cccnc2N2CCOCC2)cc1 the Potency was “inactive”. With COCCOc1ccc(C(F)(F)F)cc1NC(=O)COC(=O)Cc1c[nH]c2ccccc12 the Potency was “inactive”. In the case of Cc1cnc(C(=O)OCC(=O)Nc2ccc3c(c2)OCCO3)cn1, the Potency is reported as “inactive”.
